# PMC7862700, “An all-to-all approach to the identification of sequence-specific readers for epigenetic DNA modifications on cytosine”
# Assays:
# Assay in all cases: DAPPL (digital affinity profiling via proximity ligation, sequencing); 10 mM Tris-HCl pH 7.5, 50 mM NaCl, 1 mM DTT, 4% glycerol, room temperature, 30 min; GST-TFs on glutathione beads, 16-mer random dsDNA library, 0.1% formaldehyde crosslink after washing; high values mean tight binding
# FEV = molecular target: T1, FEV (Homo sapiens, UniProt Q99581 1-238); conditions: protein: recombinant; tags: N-terminal GST; dsDNA, one strand shown
# T1 sequence: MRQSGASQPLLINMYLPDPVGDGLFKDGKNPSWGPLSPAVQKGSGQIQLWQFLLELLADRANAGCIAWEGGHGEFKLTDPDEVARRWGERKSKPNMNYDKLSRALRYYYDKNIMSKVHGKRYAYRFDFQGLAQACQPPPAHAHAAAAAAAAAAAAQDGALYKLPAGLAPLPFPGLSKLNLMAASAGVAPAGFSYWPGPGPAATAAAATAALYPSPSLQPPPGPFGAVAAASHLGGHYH
# In short: (§1)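 Each value of binding signal is a hexamer's read frequency for a factor divided by the same hexamer's frequency in the tag-only sample. Barcoded, bead-captured GST fusions of human transcription factors made in yeast were pooled with that sample and incubated with 200 nmole of a random double-stranded 16-mer DNA library in Tris/NaCl/DTT/glycerol buffer at room temperature for 30 min. Washing, 0.1% formaldehyde crosslinking, proximity ligation, PCR and Illumina NextSeq500 sequencing followed.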
# ETV5 = ETV5 (Homo sapiens, UniProt P41161 1-510); conditions: protein: recombinant; tags: N-terminal GST; dsDNA, one strand shown
# Sequence of ETV5 (P41161 whole entry): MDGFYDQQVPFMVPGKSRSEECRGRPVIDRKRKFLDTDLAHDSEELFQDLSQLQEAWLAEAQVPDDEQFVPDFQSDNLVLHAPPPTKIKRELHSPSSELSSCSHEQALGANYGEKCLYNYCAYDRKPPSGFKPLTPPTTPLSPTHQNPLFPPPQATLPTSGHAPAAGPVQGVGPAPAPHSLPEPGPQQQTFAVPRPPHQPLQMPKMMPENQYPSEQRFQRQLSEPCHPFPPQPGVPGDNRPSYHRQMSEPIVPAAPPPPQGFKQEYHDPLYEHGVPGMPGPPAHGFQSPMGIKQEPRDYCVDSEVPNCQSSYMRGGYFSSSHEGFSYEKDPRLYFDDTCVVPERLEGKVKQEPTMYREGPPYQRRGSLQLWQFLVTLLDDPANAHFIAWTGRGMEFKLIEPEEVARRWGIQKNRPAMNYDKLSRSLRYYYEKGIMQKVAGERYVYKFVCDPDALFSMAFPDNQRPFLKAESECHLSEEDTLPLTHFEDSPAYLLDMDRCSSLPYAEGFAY
# In short: as §1
# HSF1 = HSF1 (Homo sapiens, UniProt Q00613 1-529); conditions: protein: recombinant; tags: N-terminal GST; chain copies: 3; dsDNA, one strand shown
# Sequence of HSF1 (Q00613 whole entry): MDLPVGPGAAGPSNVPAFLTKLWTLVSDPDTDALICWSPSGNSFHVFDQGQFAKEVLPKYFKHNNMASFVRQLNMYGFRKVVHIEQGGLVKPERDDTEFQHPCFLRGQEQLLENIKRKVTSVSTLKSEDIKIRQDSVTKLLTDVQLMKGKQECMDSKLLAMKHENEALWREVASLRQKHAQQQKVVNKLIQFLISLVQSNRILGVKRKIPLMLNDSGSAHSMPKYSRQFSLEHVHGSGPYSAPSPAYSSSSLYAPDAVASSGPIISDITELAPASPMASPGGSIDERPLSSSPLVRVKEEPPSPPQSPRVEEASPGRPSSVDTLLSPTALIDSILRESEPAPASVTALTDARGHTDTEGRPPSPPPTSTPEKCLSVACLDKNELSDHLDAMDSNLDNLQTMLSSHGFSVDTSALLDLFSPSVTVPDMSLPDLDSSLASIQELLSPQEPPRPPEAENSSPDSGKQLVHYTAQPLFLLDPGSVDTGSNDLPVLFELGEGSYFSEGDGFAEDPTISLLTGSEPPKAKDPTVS
# In short: as §1
# SPIC = molecular target: T2, SPIC (Homo sapiens, UniProt Q8N5J4 1-248); conditions: protein: recombinant; tags: N-terminal GST; dsDNA, one strand shown
# T2 sequence: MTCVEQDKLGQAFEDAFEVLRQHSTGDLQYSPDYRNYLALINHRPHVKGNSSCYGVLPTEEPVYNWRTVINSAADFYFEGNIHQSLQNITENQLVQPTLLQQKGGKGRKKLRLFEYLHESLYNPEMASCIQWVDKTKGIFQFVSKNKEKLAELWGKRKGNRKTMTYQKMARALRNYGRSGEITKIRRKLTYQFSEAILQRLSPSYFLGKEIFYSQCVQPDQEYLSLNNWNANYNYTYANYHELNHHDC
# In short: as §1
# ELF4 = ELF4 (Homo sapiens, UniProt Q99607 1-663); conditions: protein: recombinant; tags: N-terminal GST; dsDNA, one strand shown
# Sequence of ELF4 (Q99607 whole entry): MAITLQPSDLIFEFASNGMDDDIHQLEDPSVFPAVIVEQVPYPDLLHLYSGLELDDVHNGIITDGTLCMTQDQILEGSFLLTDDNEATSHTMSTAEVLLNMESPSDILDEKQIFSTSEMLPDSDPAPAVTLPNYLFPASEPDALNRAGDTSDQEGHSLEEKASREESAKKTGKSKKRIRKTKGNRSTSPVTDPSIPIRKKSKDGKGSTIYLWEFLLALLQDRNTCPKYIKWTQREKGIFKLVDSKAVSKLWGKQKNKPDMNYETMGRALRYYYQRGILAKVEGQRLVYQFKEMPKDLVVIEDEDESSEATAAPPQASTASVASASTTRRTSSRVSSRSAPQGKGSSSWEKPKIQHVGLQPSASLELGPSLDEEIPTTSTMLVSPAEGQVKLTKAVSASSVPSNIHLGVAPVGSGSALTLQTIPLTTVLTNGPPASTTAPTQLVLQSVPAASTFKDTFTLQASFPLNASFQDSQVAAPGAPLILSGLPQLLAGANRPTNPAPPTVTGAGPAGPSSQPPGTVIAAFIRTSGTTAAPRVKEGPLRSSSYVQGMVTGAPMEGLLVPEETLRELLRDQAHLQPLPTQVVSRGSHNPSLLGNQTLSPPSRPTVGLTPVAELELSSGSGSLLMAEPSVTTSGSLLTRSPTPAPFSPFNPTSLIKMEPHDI
# In short: as §1
# ELK4 = molecular target: T3, ELK4 (Homo sapiens, UniProt P28324-2 1-405); conditions: protein: recombinant; tags: N-terminal GST; dsDNA, one strand shown
# T3 sequence: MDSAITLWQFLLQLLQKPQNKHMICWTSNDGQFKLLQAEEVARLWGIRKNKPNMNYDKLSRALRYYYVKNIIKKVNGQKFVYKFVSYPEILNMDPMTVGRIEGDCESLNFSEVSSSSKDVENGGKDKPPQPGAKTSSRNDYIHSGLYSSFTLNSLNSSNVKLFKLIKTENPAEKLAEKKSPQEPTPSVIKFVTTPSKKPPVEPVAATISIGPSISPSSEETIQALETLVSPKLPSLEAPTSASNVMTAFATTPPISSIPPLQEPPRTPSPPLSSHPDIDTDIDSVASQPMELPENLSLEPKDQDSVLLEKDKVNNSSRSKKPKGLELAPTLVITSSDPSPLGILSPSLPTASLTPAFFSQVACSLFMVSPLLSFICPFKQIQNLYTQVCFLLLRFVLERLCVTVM
# In short: as §1
# ETV2 = molecular target: T4, ETV2 (Homo sapiens, UniProt O00321 1-342); conditions: protein: recombinant; tags: N-terminal GST; dsDNA, one strand shown
# T4 sequence: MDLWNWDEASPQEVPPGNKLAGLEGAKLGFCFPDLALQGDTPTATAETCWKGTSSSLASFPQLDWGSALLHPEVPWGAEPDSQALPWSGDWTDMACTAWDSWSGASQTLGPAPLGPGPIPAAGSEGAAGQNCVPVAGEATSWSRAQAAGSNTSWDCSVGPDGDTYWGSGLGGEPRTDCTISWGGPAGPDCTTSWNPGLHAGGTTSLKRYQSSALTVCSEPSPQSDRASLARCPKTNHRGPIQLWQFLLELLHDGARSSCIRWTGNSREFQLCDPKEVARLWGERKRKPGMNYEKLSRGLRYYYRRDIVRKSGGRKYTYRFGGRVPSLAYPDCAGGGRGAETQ
# In short: as §1
# ELF3 = molecular target: T5, ELF3 (Homo sapiens, UniProt P78545 1-371); conditions: protein: recombinant; tags: N-terminal GST; dsDNA, one strand shown
# T5 sequence: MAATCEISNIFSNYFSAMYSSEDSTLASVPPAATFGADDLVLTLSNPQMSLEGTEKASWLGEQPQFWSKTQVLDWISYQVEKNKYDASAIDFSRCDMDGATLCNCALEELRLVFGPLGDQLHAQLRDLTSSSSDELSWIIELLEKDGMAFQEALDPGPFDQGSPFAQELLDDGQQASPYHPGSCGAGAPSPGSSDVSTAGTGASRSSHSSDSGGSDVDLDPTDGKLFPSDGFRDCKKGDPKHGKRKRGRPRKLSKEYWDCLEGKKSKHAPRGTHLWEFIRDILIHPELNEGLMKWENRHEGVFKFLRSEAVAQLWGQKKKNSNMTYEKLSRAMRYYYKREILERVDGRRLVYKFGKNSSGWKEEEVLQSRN
# In short: as §1
# CRX = CRX (Homo sapiens, UniProt O43186 1-299); conditions: protein: recombinant; tags: N-terminal GST; dsDNA, one strand shown
# Sequence of CRX (O43186 whole entry): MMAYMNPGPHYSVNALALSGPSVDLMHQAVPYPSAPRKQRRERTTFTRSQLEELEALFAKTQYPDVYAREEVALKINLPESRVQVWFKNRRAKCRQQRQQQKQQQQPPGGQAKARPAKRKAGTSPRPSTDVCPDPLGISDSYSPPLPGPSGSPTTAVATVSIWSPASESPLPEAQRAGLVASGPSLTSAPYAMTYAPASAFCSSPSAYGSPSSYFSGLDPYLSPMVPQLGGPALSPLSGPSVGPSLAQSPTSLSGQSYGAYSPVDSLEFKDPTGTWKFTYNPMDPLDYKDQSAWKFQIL
# In short: as §1
# ETV1 = ETV1 (Homo sapiens, UniProt P50549 1-477); conditions: protein: recombinant; tags: N-terminal GST; dsDNA, one strand shown
# Sequence of ETV1 (P50549 whole entry): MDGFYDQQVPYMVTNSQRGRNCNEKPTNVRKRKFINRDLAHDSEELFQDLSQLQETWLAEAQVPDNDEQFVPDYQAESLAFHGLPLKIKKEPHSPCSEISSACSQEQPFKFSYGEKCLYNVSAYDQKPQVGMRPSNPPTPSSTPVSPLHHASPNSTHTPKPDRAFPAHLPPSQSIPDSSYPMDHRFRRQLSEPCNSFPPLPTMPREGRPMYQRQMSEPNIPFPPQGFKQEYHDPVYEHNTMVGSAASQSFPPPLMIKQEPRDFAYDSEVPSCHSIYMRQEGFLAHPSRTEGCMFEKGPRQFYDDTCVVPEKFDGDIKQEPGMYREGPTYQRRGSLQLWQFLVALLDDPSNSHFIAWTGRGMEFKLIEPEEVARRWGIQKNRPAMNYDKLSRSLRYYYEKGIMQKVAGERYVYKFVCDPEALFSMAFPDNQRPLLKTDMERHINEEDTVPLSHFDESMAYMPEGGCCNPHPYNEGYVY
# In short: as §1
# ERF = molecular target: T6, ERF (Homo sapiens, UniProt P50548 1-548); conditions: protein: recombinant; tags: N-terminal GST; dsDNA, one strand shown
# T6 sequence: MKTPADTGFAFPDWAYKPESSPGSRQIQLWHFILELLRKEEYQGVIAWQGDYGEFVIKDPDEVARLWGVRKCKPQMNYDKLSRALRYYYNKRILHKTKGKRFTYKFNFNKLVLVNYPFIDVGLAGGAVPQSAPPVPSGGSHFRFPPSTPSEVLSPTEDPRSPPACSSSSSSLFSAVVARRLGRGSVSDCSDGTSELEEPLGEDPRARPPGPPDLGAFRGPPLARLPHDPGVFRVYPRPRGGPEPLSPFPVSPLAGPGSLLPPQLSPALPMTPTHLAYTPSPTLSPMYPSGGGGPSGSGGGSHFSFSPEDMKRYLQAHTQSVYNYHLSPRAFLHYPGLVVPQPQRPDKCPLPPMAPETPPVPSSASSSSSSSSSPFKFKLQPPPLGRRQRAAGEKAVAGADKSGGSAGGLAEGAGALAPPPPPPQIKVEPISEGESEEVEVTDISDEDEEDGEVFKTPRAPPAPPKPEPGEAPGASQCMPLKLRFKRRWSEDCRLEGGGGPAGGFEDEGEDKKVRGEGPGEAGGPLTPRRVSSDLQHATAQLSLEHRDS
# In short: as §1
# ETV3L = molecular target: T7, ETV3L (Homo sapiens, UniProt Q6ZN32 1-361); conditions: protein: recombinant; tags: N-terminal GST; dsDNA, one strand shown
# T7 sequence: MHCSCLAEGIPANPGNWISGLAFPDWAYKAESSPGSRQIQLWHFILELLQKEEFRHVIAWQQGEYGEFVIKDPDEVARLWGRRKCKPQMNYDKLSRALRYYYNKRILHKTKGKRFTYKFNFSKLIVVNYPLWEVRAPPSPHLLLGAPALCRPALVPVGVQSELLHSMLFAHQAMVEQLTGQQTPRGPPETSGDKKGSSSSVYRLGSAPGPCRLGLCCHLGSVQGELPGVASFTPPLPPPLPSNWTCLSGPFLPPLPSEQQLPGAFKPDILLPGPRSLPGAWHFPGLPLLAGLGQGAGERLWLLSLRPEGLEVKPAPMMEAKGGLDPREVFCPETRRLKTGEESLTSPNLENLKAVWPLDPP
# In short: as §1
# ETS2 = molecular target: T8, ETS2 (Homo sapiens, UniProt P15036 1-469); conditions: protein: recombinant; tags: N-terminal GST; dsDNA, one strand shown
# T8 sequence: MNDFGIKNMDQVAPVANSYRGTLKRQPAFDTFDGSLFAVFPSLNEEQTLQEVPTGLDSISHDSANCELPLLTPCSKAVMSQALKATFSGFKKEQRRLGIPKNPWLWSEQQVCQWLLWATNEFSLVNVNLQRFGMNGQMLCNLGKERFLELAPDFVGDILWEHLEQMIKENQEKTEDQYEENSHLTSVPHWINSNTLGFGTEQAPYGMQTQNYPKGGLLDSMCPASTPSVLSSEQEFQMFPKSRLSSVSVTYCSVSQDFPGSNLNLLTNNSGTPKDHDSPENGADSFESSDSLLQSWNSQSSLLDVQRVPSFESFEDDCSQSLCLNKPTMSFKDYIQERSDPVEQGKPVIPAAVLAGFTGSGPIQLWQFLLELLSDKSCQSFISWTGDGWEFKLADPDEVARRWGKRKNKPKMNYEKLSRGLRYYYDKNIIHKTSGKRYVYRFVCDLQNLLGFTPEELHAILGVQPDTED
# In short: as §1
# SPDEF = molecular target: T9, SPDEF (Homo sapiens, UniProt O95238 1-335); conditions: protein: recombinant; tags: N-terminal GST; dsDNA, one strand shown
# T9 sequence: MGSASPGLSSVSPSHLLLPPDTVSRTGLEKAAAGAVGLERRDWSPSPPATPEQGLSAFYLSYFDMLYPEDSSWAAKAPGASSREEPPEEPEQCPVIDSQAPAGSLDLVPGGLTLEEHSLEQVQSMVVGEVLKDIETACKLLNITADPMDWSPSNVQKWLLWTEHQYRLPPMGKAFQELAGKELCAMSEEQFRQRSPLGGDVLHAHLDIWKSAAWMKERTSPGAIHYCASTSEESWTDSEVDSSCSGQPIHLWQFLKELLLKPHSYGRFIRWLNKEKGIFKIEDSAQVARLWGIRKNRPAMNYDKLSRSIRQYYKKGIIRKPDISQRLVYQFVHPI
# In short: as §1
# ETV7 = molecular target: T10, ETV7 (Homo sapiens, UniProt Q9Y603 1-341); conditions: protein: recombinant; tags: N-terminal GST; dsDNA, one strand shown
# T10 sequence: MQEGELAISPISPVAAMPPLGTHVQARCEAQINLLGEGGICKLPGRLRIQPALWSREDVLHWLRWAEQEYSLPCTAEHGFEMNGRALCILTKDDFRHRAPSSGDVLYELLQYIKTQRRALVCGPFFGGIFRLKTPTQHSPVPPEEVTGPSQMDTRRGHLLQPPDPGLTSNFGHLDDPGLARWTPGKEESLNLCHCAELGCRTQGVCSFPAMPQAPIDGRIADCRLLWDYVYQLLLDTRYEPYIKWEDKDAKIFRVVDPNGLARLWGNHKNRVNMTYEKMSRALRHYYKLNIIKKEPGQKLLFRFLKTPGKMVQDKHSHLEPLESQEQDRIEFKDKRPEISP
# In short: as §1
# ELF5 = molecular target: T11, ELF5 (Homo sapiens, UniProt Q9UKW6-2 1-255); conditions: protein: recombinant; tags: N-terminal GST; dsDNA, one strand shown
# T11 sequence: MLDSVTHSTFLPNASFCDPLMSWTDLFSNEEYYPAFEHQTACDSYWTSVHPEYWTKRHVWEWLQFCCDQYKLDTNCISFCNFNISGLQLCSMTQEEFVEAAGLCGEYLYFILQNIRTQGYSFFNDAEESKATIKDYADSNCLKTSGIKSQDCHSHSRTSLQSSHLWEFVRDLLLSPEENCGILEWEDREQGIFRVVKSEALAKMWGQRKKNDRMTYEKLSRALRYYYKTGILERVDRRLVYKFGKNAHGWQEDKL
# In short: as §1
# ETV3 = molecular target: T12, ETV3 (Homo sapiens, UniProt P41162-2 1-143); conditions: protein: recombinant; tags: N-terminal GST; dsDNA, one strand shown
# T12 sequence: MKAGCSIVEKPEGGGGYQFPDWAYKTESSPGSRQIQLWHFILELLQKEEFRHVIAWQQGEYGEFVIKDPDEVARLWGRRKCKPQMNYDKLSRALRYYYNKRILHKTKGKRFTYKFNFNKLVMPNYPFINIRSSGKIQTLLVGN
# In short: as §1
# ETV6 = ETV6 (Homo sapiens, UniProt P41212 1-452); conditions: protein: recombinant; tags: N-terminal GST; dsDNA, one strand shown
# Sequence of ETV6 (P41212 whole entry): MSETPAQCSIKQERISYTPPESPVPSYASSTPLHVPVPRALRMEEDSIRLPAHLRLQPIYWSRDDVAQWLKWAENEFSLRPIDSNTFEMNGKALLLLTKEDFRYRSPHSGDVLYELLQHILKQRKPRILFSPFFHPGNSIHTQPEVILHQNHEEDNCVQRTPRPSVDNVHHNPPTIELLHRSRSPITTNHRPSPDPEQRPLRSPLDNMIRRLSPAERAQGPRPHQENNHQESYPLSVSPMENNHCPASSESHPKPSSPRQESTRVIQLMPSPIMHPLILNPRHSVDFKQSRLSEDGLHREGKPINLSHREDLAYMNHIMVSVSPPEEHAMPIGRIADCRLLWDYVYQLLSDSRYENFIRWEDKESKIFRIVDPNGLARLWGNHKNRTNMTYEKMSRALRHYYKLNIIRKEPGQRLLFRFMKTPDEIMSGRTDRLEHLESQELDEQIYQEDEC
# In short: as §1
sequence,measurement,setting,value
CTCAAC,binding signal,FEV,"1.32 fold enrichment (6-mer frequency, TF over GST control)"
same,binding signal,ETV5,"1.3 fold enrichment (6-mer frequency, TF over GST control)"
same,binding signal,HSF1,"1.1 fold enrichment (6-mer frequency, TF over GST control)"
same,binding signal,SPIC,"1.36 fold enrichment (6-mer frequency, TF over GST control)"
same,binding signal,ELF4,"1.3 fold enrichment (6-mer frequency, TF over GST control)"
same,binding signal,ELK4,"1.18 fold enrichment (6-mer frequency, TF over GST control)"
same,binding signal,ETV2,"1.29 fold enrichment (6-mer frequency, TF over GST control)"
same,binding signal,ELF3,"1.19 fold enrichment (6-mer frequency, TF over GST control)"
same,binding signal,CRX,"1.13 fold enrichment (6-mer frequency, TF over GST control)"
same,binding signal,ETV1,"1.24 fold enrichment (6-mer frequency, TF over GST control)"
same,binding signal,ERF,"1.15 fold enrichment (6-mer frequency, TF over GST control)"
same,binding signal,ETV3L,"1.41 fold enrichment (6-mer frequency, TF over GST control)"
same,binding signal,ETS2,"1.27 fold enrichment (6-mer frequency, TF over GST control)"
same,binding signal,SPDEF,"1.24 fold enrichment (6-mer frequency, TF over GST control)"
same,binding signal,ETV7,"1.11 fold enrichment (6-mer frequency, TF over GST control)"
same,binding signal,ELF5,"1.16 fold enrichment (6-mer frequency, TF over GST control)"
same,binding signal,ETV3,"1.28 fold enrichment (6-mer frequency, TF over GST control)"
same,binding signal,ETV6,"1.24 fold enrichment (6-mer frequency, TF over GST control)"
